Records with an inconclusive call do not appear. Calls of active or inactive are those of the source.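 The calls were made as follows, unless noted: active = inhibition above the screen-wide mean plus 3 SD, about 51%; inactive = the rest.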
Key:
[1] = rapamycin-like changes in RPL19A-GFP expression – cell-based, S. cerevisiae, multiplex flow cytometry, primary screen (AID 1862; in the data active = percent of DMSO control GFP below about 86%;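 also: lower values mimic rapamycin by blocking the RPL19A rise seen in DMSO cells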); settings: S. cerevisiae RPL19A-GFP strain, flow cytometry fluorescence, 3 h; at 10 µM; stronger effect = lower value
[2] = TOR pathway GLN3 branch reporter MEP2-GFP changes – S. cerevisiae, multiplex flow cytometry, primary screen (AID 1867;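 active = GFP response, as percent of the DMSO control, above the screen-wide mean plus 3 SD, about 139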;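 also: median GFP channel fluorescence of barcode-gated MEP2-GFP cells measured by flow cytometry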); settings: S. cerevisiae MEP2-GFP strain, 3 h, at 10 µM, stronger effect = higher value, 100% means same as DMSO wells
[3] = TOR pathway RTG branch CIT2 reporter changes – S. cerevisiae, GFP fusion, multiplex flow cytometry, primary screen (AID 1870;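 active = percent response above a set limit, the screen-wide mean plus 3 SD, cut at about 130% in these data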;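 also: barcoded CIT2-GFP strain pooled with four other GFP strains with rapamycin as positive control; median GFP fluorescence per well over plate mean of DMSO wells so 100% = DMSO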); settings: S. cerevisiae CIT2-GFP expression, 3 h, at 10 µM, stronger effect = higher value
[4] = TOR pathway LAP4-GFP level changes – S. cerevisiae, multiplex flow cytometry, primary screen (AID 1873;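 active = GFP signal, as percent of the solvent control, above the screen mean plus 3 SD, about 149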); settings: S. cerevisiae LAP4-GFP expression, 3 h, at 10 µM, stronger effect = higher value
[5] = yeast AGP1-GFP level changes, GLN3 branch – cell-based, multiplex flow cytometry, S. cerevisiae, primary screen (AID 1887;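 active = GFP signal above the screen-wide mean plus 3 SD, that is over about 124.5% of the solvent control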;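 also: AGP1-GFP fusion strain of S. cerevisiae within a five-strain barcoded multiplex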); settings: 3 h, at 10 µM, stronger effect = higher value
[6] = reduced mouse 2C T cell binding to pMHC/ICAM-1 vesicles – MLPCN validation set, flow cytometry, LFA-1/ICAM-1 modulator project, pilot screen (AID 2523;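 active = response below a set limit, under 55% cells CD8-positive and vesicle-bound, and CD8 cells' 90th-percentile brightness under 279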;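 as to vesicle binding response: mean PE anti-B7-1 fluorescence of CD8+ cells relative to row control; 100% = QL9-loaded vesicles with DMSO vehicle in the same plate row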); settings: 2C mouse CD8+ T cells, at 7 µM, stronger effect = lower value; double positive events: measured here: CD8+/vesicle+ event percentage
[7] = target: Integrin beta-1 (Homo sapiens) + Integrin alpha-4 (Homo sapiens) (UniProt P13612+P05556); experiment: alpha4beta1 integrin LIBS antibody binding reduction – U937 cells, HUTS-21 mAb, flow cytometry, validation set, VLA-4 allosteric modulator project, pilot screen (AID 2674;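 active = inhibition above 50%, about 3 SD of the validation set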;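 also: antibody binding induced by the VLA-4 ligand LDV present at three times its Kd; 0% = LDV ligand with antibody and no compound and 100% = antibody without LDV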); settings: HUTS-21 LIBS mAb binding, at 6.7 µM, stronger effect = higher value, binding induced by LDV ligand
[8] = calorie-restriction mimetic ROS inhibitors, yeast – validation compound set, pilot screen (AID 2706;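 active = superoxide response below 65% of plate, a cut near 3 SD across the whole screen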;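 also: yeast exposed to compound for one week at 30 degrees C before staining; 100% = mean of all compound wells on the same plate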); settings: S. cerevisiae aging, superoxide DHE fluorescence; at 10 µM; stronger effect = lower value
[9] = target: Beta-adrenergic receptor kinase 1 (Homo sapiens) (UniProt P25098); experiment: GRK2 binders displacing RNA aptamer, biochemical, validation, human GRK2, bead flow cytometry (AID 488806;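 active = aptamer binding inhibition above 30%, about 3 SD of noise from non-fluorescent compounds; inactive = inhibition at or below 30%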); settings: bead-bound GRK2, FAM-aptamer displacement, at 10 µM, stronger effect = higher value
[10] = target: Beta-2 adrenergic receptor (Homo sapiens) (UniProt P07550); experiment: agonist-induced loss of surface beta2AR – cell-based, FAP fluorogen, flow cytometry, validation set, pilot screen (AID 504459;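 active = percent response above 42, roughly 3 SD of non-fluorescent test compounds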;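 also: agonist-driven loss of surface beta2AR via internalization measured by FAP dye flow cytometry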); settings: Am2.2-beta2AR cells, at 10 µM, stronger effect = higher value
[11] = target: AP-2 complex subunit beta (Homo sapiens) (UniProt P63010); experiment: beta-arrestin/AP2 interaction blockers – biochemical, validation set, GST-AP2 beads, flow cytometry, pilot screen (AID 504541;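 active = inhibition above 54%, about 3 SD of non-fluorescent compounds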;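 also: AP2 carries R879A mutation and is captured from E. coli lysate; bead-bound FITC arrestin peptide fluorescence measuring arrestin peptide binding to AP2; 0% = DMSO wells and 100% = excess unlabeled arrestin peptide control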); settings: FITC arrestin peptide, at 10 µM, stronger effect = higher value, AP2 beta2 appendage fragment, R879A mutant
[12] = cytosolic pH regulators acting via V-ATPase – S. cerevisiae, pHLuorin, HTS validation (AID 504600; in the data active = response above about 15%;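 also: plate controls were DMSO for no effect and reference compound for full effect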); settings: V-ATPase proton transport, at 10 µM, stronger effect = higher value
[13] = test system: anti-desmoglein-3 scFv antibody binding to human DSG3; experiment: blockers of pathogenic pemphigus antibody–desmoglein-3 binding – biochemical, validation compound set, bead-based, flow cytometry, pilot screen (AID 588368;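 active = binding below the plate cutoff, the plate median minus 3 SD, with a reading above zero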;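 also: signal is the median channel fluorescence of bead-bound GFP antibody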); settings: Protein G beads, DSG3-Fc, scFv-GFP binding, at 10 µM, stronger effect = lower value
[14] = Nile Red efflux blockade in pump-expressing yeast – validation compound set, multiplex, phenotypic, pilot screen (AID 588506;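 active = efflux inhibition above 0.42, the validation set average plus 4 SD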;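 also: Nile Red retained in cells so higher fluorescence means more efflux inhibition; 0 = negative control wells and 1 = enniatin B 25 µM full block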); settings: S. cerevisiae pump-expressing triplex, Nile Red efflux flow cytometry; at 10 µM; stronger effect = higher value; the pumps come from Candida albicans
[15] = target: ATP-binding cassette sub-family B member 6 (Homo sapiens) (UniProt Q9NP58); experiment: blockers of ABCB6-driven porphyrin uptake – K562-ABCB6 cells, flow cytometry, validation set, pilot screen (AID 588550); settings: K562-ABCB6 porphyrin accumulation, 1 h, at 10 µM, stronger effect = higher value;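 also: 0% = DMSO wells and 100% = benzethonium chloride 70 µM positive control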
[16] = AML differentiation inducers, ER-HoxA9 marrow cells – cell-based, GFP/MAC1 double positive, flow cytometry, validation set, primary screen (AID 588685;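 active = differentiation response of at least 50%, scaled between solvent and reference control, from cells with both markers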;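 also: compound exposure lasts four days before antibody staining and flow analysis; 0% = DMSO wells and 100% = 5 µM fulvestrant positive control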); settings: stronger effect = higher value, normalized: vehicle 0, fulvestrant 100

ATP-binding cassette sub-family B member 6 (Homo sapiens), sequence (Q9NP58 whole entry, looked up): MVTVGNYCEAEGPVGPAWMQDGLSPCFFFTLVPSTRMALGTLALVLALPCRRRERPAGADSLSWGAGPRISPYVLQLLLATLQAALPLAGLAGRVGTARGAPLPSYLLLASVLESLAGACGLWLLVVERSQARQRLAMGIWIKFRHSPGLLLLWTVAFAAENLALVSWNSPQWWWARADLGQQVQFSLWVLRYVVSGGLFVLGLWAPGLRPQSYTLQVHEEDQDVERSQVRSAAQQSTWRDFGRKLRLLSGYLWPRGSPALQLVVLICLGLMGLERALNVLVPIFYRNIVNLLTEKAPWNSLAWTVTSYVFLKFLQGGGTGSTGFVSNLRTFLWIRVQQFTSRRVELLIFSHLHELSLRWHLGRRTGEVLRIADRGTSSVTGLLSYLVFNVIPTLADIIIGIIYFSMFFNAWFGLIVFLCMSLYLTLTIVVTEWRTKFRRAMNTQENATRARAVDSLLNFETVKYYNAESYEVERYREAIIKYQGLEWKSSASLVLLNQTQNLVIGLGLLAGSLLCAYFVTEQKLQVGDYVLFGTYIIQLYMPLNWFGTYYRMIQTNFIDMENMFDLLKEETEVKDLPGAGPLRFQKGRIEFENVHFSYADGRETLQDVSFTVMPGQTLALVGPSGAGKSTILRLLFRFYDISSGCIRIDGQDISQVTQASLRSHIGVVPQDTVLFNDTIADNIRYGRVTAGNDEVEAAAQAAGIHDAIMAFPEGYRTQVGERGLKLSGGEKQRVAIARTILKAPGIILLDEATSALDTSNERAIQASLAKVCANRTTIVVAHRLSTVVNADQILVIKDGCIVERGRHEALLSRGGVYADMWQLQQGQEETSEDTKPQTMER
Beta-2 adrenergic receptor (Homo sapiens), sequence (P07550 whole entry, looked up): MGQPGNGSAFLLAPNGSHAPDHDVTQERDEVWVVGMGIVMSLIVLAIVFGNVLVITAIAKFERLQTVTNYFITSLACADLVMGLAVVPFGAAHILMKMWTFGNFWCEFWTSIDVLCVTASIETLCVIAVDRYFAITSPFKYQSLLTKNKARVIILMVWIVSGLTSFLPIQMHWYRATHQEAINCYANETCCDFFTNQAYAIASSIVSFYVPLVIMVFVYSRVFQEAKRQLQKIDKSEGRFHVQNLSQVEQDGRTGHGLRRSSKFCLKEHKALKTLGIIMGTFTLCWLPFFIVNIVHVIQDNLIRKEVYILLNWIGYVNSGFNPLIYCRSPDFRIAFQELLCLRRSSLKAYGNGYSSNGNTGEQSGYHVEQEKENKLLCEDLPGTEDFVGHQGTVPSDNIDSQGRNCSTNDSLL
Integrin beta-1 (Homo sapiens) + Integrin alpha-4 (Homo sapiens), sequence (P05556 whole entry, looked up): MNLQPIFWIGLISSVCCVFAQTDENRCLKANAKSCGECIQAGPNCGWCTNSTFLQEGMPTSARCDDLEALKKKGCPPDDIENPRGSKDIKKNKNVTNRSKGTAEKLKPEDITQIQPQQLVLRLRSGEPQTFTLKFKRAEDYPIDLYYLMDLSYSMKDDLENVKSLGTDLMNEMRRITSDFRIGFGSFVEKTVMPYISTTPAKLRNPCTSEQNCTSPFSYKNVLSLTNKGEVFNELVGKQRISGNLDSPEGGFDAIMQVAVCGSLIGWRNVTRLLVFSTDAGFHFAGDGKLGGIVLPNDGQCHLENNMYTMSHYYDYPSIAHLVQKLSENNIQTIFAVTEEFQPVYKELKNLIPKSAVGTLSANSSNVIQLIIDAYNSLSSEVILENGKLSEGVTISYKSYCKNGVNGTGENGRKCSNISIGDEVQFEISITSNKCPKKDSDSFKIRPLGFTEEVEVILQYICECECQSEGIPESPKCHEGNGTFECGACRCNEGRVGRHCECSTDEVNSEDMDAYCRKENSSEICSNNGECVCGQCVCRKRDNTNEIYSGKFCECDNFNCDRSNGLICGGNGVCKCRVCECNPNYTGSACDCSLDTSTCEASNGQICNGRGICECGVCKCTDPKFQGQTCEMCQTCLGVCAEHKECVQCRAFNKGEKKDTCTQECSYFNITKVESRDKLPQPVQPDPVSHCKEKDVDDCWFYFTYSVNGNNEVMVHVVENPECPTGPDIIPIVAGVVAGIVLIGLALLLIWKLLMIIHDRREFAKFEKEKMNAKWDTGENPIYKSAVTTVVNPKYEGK
Integrin beta-1 (Homo sapiens) + Integrin alpha-4 (Homo sapiens), sequence (P13612 whole entry, looked up): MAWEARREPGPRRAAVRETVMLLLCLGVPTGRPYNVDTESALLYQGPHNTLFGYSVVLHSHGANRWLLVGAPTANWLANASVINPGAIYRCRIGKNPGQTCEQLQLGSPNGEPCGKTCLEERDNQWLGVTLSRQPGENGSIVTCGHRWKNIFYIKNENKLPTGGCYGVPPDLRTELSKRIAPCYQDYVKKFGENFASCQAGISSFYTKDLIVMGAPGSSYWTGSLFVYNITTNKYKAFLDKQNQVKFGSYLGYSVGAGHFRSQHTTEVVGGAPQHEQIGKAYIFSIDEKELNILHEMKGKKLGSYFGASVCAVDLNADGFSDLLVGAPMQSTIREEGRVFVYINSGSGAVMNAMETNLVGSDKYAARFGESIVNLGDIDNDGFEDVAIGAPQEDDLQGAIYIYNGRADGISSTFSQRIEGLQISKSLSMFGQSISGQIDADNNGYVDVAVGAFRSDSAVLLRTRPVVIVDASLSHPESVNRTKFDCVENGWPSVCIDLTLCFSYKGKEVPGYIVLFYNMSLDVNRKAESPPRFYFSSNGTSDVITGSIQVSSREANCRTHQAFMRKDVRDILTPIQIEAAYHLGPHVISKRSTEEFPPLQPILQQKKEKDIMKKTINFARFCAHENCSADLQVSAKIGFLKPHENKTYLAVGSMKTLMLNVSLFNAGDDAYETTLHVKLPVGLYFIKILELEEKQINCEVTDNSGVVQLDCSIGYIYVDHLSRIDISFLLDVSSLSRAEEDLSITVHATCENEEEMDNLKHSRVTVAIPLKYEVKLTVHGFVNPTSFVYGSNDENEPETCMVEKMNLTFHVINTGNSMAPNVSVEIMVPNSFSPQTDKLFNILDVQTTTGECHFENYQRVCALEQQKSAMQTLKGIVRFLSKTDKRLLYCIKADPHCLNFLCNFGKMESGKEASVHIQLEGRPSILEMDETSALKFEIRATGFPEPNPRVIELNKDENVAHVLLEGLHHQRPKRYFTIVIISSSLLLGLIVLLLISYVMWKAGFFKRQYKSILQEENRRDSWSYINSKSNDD
Beta-adrenergic receptor kinase 1 (Homo sapiens), sequence (P25098 whole entry, looked up): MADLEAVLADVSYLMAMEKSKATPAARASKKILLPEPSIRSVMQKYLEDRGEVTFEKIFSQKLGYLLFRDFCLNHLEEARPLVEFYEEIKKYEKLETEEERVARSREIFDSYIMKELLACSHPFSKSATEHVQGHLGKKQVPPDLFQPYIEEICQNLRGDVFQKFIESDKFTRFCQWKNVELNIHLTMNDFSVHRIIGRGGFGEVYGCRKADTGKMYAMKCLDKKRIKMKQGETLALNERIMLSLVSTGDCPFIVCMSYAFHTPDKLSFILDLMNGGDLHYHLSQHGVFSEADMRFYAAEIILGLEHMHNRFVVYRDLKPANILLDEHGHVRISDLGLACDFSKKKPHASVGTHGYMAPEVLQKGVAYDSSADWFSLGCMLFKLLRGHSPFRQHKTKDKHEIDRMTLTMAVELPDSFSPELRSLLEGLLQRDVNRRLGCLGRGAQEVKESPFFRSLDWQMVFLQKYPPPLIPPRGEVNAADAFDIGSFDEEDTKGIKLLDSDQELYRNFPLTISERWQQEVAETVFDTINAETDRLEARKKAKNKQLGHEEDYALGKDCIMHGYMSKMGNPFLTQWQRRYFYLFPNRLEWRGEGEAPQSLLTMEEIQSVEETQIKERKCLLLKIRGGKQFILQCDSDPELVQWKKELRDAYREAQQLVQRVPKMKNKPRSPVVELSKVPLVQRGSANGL
AP-2 complex subunit beta (Homo sapiens), sequence (P63010 whole entry, looked up, the tested form may be a part, one chain of several): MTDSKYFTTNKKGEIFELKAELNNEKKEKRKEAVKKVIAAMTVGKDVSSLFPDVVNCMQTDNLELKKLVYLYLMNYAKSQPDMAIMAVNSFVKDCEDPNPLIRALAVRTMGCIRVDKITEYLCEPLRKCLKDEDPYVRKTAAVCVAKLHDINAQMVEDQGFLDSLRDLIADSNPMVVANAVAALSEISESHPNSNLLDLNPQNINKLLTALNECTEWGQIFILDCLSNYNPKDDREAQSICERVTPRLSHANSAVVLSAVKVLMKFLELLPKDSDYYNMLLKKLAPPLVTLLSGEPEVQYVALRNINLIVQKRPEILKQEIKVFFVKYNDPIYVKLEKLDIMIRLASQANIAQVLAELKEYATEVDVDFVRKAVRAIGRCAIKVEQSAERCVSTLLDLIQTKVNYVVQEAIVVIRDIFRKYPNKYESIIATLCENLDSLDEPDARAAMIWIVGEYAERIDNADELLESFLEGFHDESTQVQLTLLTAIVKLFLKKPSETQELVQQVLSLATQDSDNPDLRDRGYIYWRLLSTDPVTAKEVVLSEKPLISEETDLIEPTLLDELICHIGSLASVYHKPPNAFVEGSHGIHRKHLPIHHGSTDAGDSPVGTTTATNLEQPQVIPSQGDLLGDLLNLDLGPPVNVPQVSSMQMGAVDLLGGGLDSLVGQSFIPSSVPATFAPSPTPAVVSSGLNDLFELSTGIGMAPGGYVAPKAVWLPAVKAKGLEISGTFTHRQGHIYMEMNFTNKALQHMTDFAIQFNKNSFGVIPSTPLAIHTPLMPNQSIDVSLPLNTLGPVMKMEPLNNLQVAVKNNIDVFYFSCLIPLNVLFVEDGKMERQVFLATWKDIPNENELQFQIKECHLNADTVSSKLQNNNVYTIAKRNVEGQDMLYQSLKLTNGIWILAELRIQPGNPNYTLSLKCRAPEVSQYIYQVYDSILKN

CN(Cc1c(C(=O)N(C)Cc2ccccc2)nc2ccccn12)CC1Cc2ccccc2O1 (stereo not given)
inactive: percent of DMSO control GFP [1] 98.4% | GFP response vs DMSO [2] 104% | percent response of DMSO control [3] 98.2% | GFP response vs DMSO [4] 89.4% | GFP response, % of DMSO [5] 93.7% | vesicle binding response [6] 2590% | inhibition [7] -11.8% | superoxide response (% of plate) [8] 105% | aptamer binding inhibition [9] 3% | response [10] 0.21% | inhibition [11] -19.1% | response [12] -0.37% | binding (% of control) [13] 98.2% | efflux inhibition (fraction of control) [14] 0.17 | inhibition [15] 14% | differentiation response [16] -2.64%
61.4%: double positive events [6]

CCC(C(=O)Nc1ccc2c(c1)OCCO2)c1ccccc1 (stereo not given)
58.6%: double positive events [6]
inactive: percent of DMSO control GFP [1] 103% | GFP response vs DMSO [2] 103% | percent response of DMSO control [3] 101% | GFP response vs DMSO [4] 113% | GFP response, % of DMSO [5] 110% | vesicle binding response [6] 143% | inhibition [7] 8.29% | superoxide response (% of plate) [8] 96.9% | aptamer binding inhibition [9] -1% | response [10] 3.82% | inhibition [11] 3.98% | response [12] -0.08% | binding (% of control) [13] 101% | efflux inhibition (fraction of control) [14] -0.03 | inhibition [15] -7% | differentiation response [16] -10.4%

N/C(=N\OC(=O)c1ccc(Br)o1)c1ccccn1
inactive: percent of DMSO control GFP [1] 101% | GFP response vs DMSO [2] 102% | percent response of DMSO control [3] 95.1% | GFP response vs DMSO [4] 124% | GFP response, % of DMSO [5] 96.9% | vesicle binding response [6] 232% | inhibition [7] 17.6% | superoxide response (% of plate) [8] 117% | aptamer binding inhibition [9] 3% | response [10] -28.6% | inhibition [11] 2.47% | response [12] 5.72% | binding (% of control) [13] 98.7% | efflux inhibition (fraction of control) [14] -0.04 | inhibition [15] 6% | differentiation response [16] 5.85%
67.8%: double positive events [6]

CCOc1ccc(C(=O)NCC2(c3ccccc3)CCOCC2)cc1
inactive: percent of DMSO control GFP [1] 99.8% | GFP response vs DMSO [2] 97.7% | percent response of DMSO control [3] 108% | GFP response vs DMSO [4] 105% | GFP response, % of DMSO [5] 108% | vesicle binding response [6] 172% | inhibition [7] -13.2% | superoxide response (% of plate) [8] 95.9% | aptamer binding inhibition [9] -4% | response [10] -2.34% | inhibition [11] -4.75% | response [12] -1% | binding (% of control) [13] 107% | efflux inhibition (fraction of control) [14] -0.11 | inhibition [15] 11% | differentiation response [16] 10.1%
63.3%: double positive events [6]

O=Cc1ccc(O)c(O)c1
65.7%: double positive events [6]
inactive: percent of DMSO control GFP [1] 106% | GFP response vs DMSO [2] 99.7% | percent response of DMSO control [3] 107% | GFP response vs DMSO [4] 98% | GFP response, % of DMSO [5] 108% | vesicle binding response [6] 145% | inhibition [7] 8.29% | superoxide response (% of plate) [8] 99.7% | aptamer binding inhibition [9] 6% | response [10] 0.09% | inhibition [11] 6.09% | response [12] -5.24% | binding (% of control) [13] 105% | efflux inhibition (fraction of control) [14] -0.11 | inhibition [15] 21% | differentiation response [16] -4.57%

COc1ccc(CN2CCCC(C(=O)c3ccc(Cl)cc3)C2)cc1Cn1cccn1 (stereo not given)
61.3%: double positive events [6]
inactive: percent of DMSO control GFP [1] 104% | GFP response vs DMSO [2] 105% | percent response of DMSO control [3] 99.7% | GFP response vs DMSO [4] 95.9% | GFP response, % of DMSO [5] 100% | vesicle binding response [6] 182% | inhibition [7] -9.13% | superoxide response (% of plate) [8] 79.4% | aptamer binding inhibition [9] -4% | response [10] 30.8% | inhibition [11] -0.55% | response [12] 1.1% | binding (% of control) [13] 98.5% | efflux inhibition (fraction of control) [14] 0.05 | inhibition [15] 12% | differentiation response [16] -3.11%

CC(C)Oc1ccc(C2CC(=O)N(c3ccc(C(=O)O)cc3)C2=O)cc1 (stereo not given)
57.7%: double positive events [6]
inactive: percent of DMSO control GFP [1] 98.1% | GFP response vs DMSO [2] 97.6% | percent response of DMSO control [3] 105% | GFP response vs DMSO [4] 137% | GFP response, % of DMSO [5] 122% | vesicle binding response [6] 178% | inhibition [7] 3.14% | superoxide response (% of plate) [8] 135% | aptamer binding inhibition [9] -4% | response [10] -19.8% | inhibition [11] -15% | response [12] -1.38% | binding (% of control) [13] 105% | efflux inhibition (fraction of control) [14] -0.04 | inhibition [15] -1% | differentiation response [16] -9.91%

Cc1ccccc1N1C(N)=NC(N)=NC1(C)C
inactive: percent of DMSO control GFP [1] 102% | GFP response vs DMSO [2] 103% | percent response of DMSO control [3] 108% | GFP response vs DMSO [4] 94.8% | GFP response, % of DMSO [5] 104% | vesicle binding response [6] 135% | inhibition [7] -9.13% | superoxide response (% of plate) [8] 96.3% | aptamer binding inhibition [9] 0% | response [10] 7.98% | inhibition [11] -7.13% | response [12] 1.38% | binding (% of control) [13] 104% | efflux inhibition (fraction of control) [14] -0.28 | inhibition [15] 20% | differentiation response [16] -19.2%
63%: double positive events [6]

O=C(NCc1ccc(N2CCCC2=O)cc1)c1cccc(Cl)c1
57.4%: double positive events [6]
inactive: percent of DMSO control GFP [1] 102% | GFP response vs DMSO [2] 101% | percent response of DMSO control [3] 111% | GFP response vs DMSO [4] 105% | GFP response, % of DMSO [5] 99.4% | vesicle binding response [6] 215% | inhibition [7] -1.49% | superoxide response (% of plate) [8] 101% | aptamer binding inhibition [9] 1% | response [10] -4.33% | inhibition [11] 7.63% | response [12] -1.49% | binding (% of control) [13] 106% | efflux inhibition (fraction of control) [14] -0.14 | inhibition [15] 0% | differentiation response [16] -5.62%

CC(=O)N(C(C)=O)c1nc2nc(C)cc(C)n2n1
67.9%: double positive events [6]
inactive: percent of DMSO control GFP [1] 94.6% | GFP response vs DMSO [2] 133% | percent response of DMSO control [3] 110% | GFP response vs DMSO [4] 86.4% | GFP response, % of DMSO [5] 107% | vesicle binding response [6] 236% | inhibition [7] 0.64% | superoxide response (% of plate) [8] 98.5% | aptamer binding inhibition [9] 6% | response [10] -13.9% | inhibition [11] -10.8% | response [12] -0.39% | binding (% of control) [13] 102% | efflux inhibition (fraction of control) [14] -0.13 | inhibition [15] 11% | differentiation response [16] -6.55%

Source: PubChem BioAssay
